Data on 106 compounds can be found in PubChem BioAssay AID1259343 (VanderVen Lab, College of Veterinary Medicine, Cornell …, 2017).

Screen size: about 6,200 compounds; about 2,900 (47%) were called active. Rule as the data show it: active = inhibition above about 50%; inactive = the rest. The set was probably picked from earlier hits. Some of the results follow.

This experiment in a line: Mycobacterium tuberculosis growth inhibition, primary screen (AID 1259343). The settings on record: inhibition: at 10 µM, stronger effect = higher value; outcome: 10 uM.
Usually inhibition stands for the change of the read-out against control, counted positive when it falls. Regarding `CCc1cc(=O)[nH]c(-n2nc(C)cc2NC(=O)C23CC4CC(CC(C4)C2)C3)n1`, the inhibition was 93.6% (active).

`CN(Cc1ccoc1)C(=O)c1cn(CC2CCCCC2)nn1`: the inhibition was 26.8% (inactive). On to `O=c1[nH]c(=S)[nH]nc1-c1ccc2c(c1)OCCO2`, for which the inhibition was 36.5% (inactive). Take `O=C1OCC(CO)(CO)N=C1NNc1ccc(I)cc1`: the inhibition is 36.3% (inactive). In the case of `CCOC(=O)C1C(=O)CC(O)(c2ccc(Br)cc2)CC1C=C(Cl)Cl` (stereo unspecified), the inhibition is 34% (inactive). On to `Cc1cc(=O)[nH]c(-n2nc(C)cc2NC(=O)c2cccc(C(F)(F)F)c2)n1`, for which the inhibition is 102% (active).

For `C(=NNc1ccccc1)c1cnn(-c2ccccc2)c1`, the inhibition was 94.4% (active). As for `COc1ccc(NC2CC(O)C(CO)O2)cc1` (stereo unspecified), the inhibition entry is “inactive”. For `Cc1ccc(NC2CCCN(C(=O)c3cccs3)C2)cc1C` (stereo unspecified), the inhibition is 59.6% (active). With `O=c1c2cnc(N3CCOCC3)nc2ccn1-c1ccc(Cl)c(Cl)c1`, the inhibition was 12.3% (inactive).

Turning to `Clc1ccc(C(Cn2ccnc2)OCc2c(Cl)cccc2Cl)c(Cl)c1` (stereo unspecified), the inhibition is -47.1% (inactive).

As to `CN(Cc1nc2c(s1)CCCC2)C(=O)Cc1ccccc1O`, the inhibition is 82.4% (active). The result for `Clc1ccc(C2=Nn3c(nnc3C3CCCCC3)SC2)c(Cl)c1` reads -20.9% (inactive).

On to `CC(=NOCc1cccc(CON=C(C)c2ccccc2)c1)c1ccccc1`, for which the inhibition is 86.9% (active).

`CCc1cc(=O)[nH]c(-n2nc(C)cc2NC(=O)c2cccc(OC)c2OC)n1`: the inhibition is 102% (active). For `Fc1ccc(NN=Cc2ccc3c(c2)OCCO3)c(F)c1`, the inhibition was 37% (inactive). Consider `N#Cc1ccc(OS(=O)(=O)c2ccc(F)cc2)cc1`, for which the inhibition was 29.4% (inactive). With `O=S(=O)(Nc1ccc(Cl)cc1)c1ccc(Cl)s1` the figure was -18.5% (inactive). Consider `O=C(c1ccc(-c2ccccc2)cc1)C1CCCN(C(=O)c2ccc3nccnc3c2)C1` (stereo unspecified), for which the inhibition was 18.2% (inactive). The result for `Cc1cc(OCCCn2cnc3ccccc32)ccc1[N+](=O)[O-]` reads 61.1% (active). `O=C(Nc1cccc(-c2ccco2)c1)C1CCN(C(=O)Cc2ccsc2)CC1`: the inhibition was 95.1% (active).

As for `N#Cc1c(N)sc2c1CCN(c1nccc(C(F)(F)F)n1)C2`, the inhibition was -0.04% (inactive). `CC(=NNC(=S)NC(C)C)c1ccc2c(c1)Nc1ccccc1S2`: the inhibition is 20.4% (inactive). Regarding `O=C(c1cc(COc2ccc3c(c2)CCCC3)on1)N1CCCN(c2ncccn2)CC1`, the inhibition is 71.4% (active). For `Cc1ccc(NS(=O)(=O)c2ccc(C)c(F)c2)c(C(=O)O)c1`, the inhibition is 8.32% (inactive). The result for `CO[C@H]1C=CO[C@@]2(C)Oc3c(C)c(O)c4c(O)c(c5c(nc6cc(C)ccn65)c4c3C2=O)NC(=O)C(C)=CC=C[C@H](C)[C@H](O)[C@@H](C)[C@@H](O)[C@@H](C)[C@H](OC(C)=O)[C@@H]1C` reads 98.5% (active); that for `COc1ccc(N=C(c2cc([N+](=O)[O-])cc([N+](=O)[O-])c2)n2ccnc2)cc1`, 92.1% (active); that for `COc1ccc(NC(=O)c2ccc3c(c2)CCCC3)cn1`, 97.6% (active). With `CCc1ccc(N2C(=O)C3N=NN(Cc4ccc(C)cc4)C3C2=O)cc1` (stereo unspecified) the figure was 60.1% (active); with `Cc1ccc(-c2c(N)n[nH]c2C(F)(F)F)cc1`, 32% (inactive); with `Cc1ccc(C2=CC(c3ccc(Cl)cc3)n3nnnc3N2)cc1` (stereo unspecified), 102% (active). `CCCCCCCCNC(=O)c1ccc(Br)o1`: the inhibition was 74.9% (active). With `N#Cc1nc(-c2ccc(Cl)cc2)oc1NC1CC1`, the inhibition was 26.7% (inactive). With `COc1cc2c(cc1OC)CN(C(=O)CCl)CC2`, the inhibition was 83.7% (active). In the case of `COc1cccc(C=CC(=O)c2ccc(Cl)c(Cl)c2)c1OC`, the inhibition is 44.5% (inactive). Turning to `Cc1ccc(C2CC2C(=O)Nc2nc(C)c(SCC#N)s2)s1` (stereo unspecified), the inhibition was 39.7% (inactive). With `N#Cc1cccc(S(=O)(=O)Oc2ccccc2)c1` the figure was 68.3% (active); with `O=C(CN(Cc1ccccc1)C(=O)c1ccc(Cl)c(Cl)c1)Nc1cc(-c2ccccc2)nn1-c1ccc(F)cc1`, -13.3% (inactive). With `Cc1sc(-c2cccc(O)c2)nc1-c1ccccc1` the figure was 23.1% (inactive); with `CCc1c(C)nc(-n2nc(C)cc2NC(=O)c2ccccc2C(F)(F)F)[nH]c1=O`, 101% (active); with `O=C1N(c2ccccc2)C(c2ccco2)C1(F)F` (stereo unspecified), 40.3% (inactive). `Cc1cc(=O)[nH]c(-n2nc(C3CC3)cc2NC(=O)c2ccc(C(F)(F)F)cc2)n1`: the inhibition was 99.9% (active). For `Cc1nc2scc(-c3cccs3)c2c(=O)n1-n1cccc1`, the inhibition was 87.8% (active). With `COC(=O)Cc1ccc(C(=O)CCl)s1` the figure was 92.5% (active). As to `Clc1ccc(-c2nn3c4cc(N5CCNCC5)ccc4nc3c3ccccc23)cc1`, the inhibition is 92.9% (active). On to `O=C(Nc1ccc(-c2nc3ccccc3o2)cc1)C1CCN(C(=O)C2CCCCO2)CC1` (stereo unspecified), for which the inhibition was 34.5% (inactive). Turning to `Cc1ccc(C(=O)N=c2sccn2Cc2ccc(C(=O)NC(C)c3ccccc3)cc2)cc1` (stereo unspecified), the inhibition is -8.44% (inactive). As for `CN(C)c1cccc(-c2nc3cc(N)ccc3o2)c1`, the inhibition is 30.8% (inactive). The result for `CCOc1ccc(NC(=O)N2CCC(CCc3ccc(C(F)(F)F)cc3)CC2)cc1` reads 78.8% (active); that for `CN1CCN(Cn2nc(-c3ccc4c(c3)OCO4)oc2=S)CC1`, 86.7% (active). The result for `Cc1cc(C)c(C(O)c2ncc(-c3cccc4ccccc34)[nH]2)c(C)c1` (stereo unspecified) reads 78.9% (active); that for `CC(C)c1cc(C(=O)N2CCCC(C(=O)c3ccc4ccccc4c3)C2)on1` (stereo unspecified), 15.6% (inactive). Turning to `Cc1cc(NC(=O)c2cccc(C(F)(F)F)c2)n(-c2nc3c(c(=O)[nH]2)CCC3)n1`, the inhibition is 100% (active). For `Cc1cc(=O)[nH]c(-n2nc(C3CC3)cc2NC(=O)c2cc(Cl)ccc2Cl)n1`, the inhibition was -15.9% (inactive). With `Cc1ccc(Sc2ccccc2N2CCNCC2)c(C)c1`, the inhibition is 83.7% (active). As for `Cc1ccc(N(CC(=O)O)S(C)(=O)=O)cc1C`, the inhibition was 92.8% (active).

With `OCC1(CCc2ccccc2)CCCN(Cc2cc3ccccc3o2)C1` (stereo unspecified), the inhibition is 23.5% (inactive). On to `O=c1c2ccccc2nc(SCc2ccc([N+](=O)[O-])cc2)n1CC1CCCO1` (stereo unspecified), for which the inhibition was 26.6% (inactive). For the compound `Cc1ccc(SCC(=O)NC23CC4CC(CC(C4)C2)C3)cc1C`, the inhibition is -43.9% (inactive). With `O=[N+]([O-])c1ccc(O)c2ncccc12`, the inhibition is 102% (active). For `COc1ccc(Nc2ncnc3c2cnn3Cc2ccc(C)cc2)cc1`, the inhibition is 23.5% (inactive). In the case of `CC(C)c1ccc(C(=O)Nc2sccc2C(=O)N2CCCC2)cc1`, the inhibition was 16.5% (inactive). In the case of `O=c1c(Oc2ccccc2)coc2cc(O)ccc12`, the inhibition was 88.5% (active). On to `Cc1nc(COc2ccc(Oc3nccs3)cc2)oc1C`, for which the inhibition was 80% (active).

On to `CN(Cc1nc2c(s1)CCCC2)C(=O)c1cc(COc2ccc(-n3cncn3)cc2)on1`, for which the inhibition is 85.4% (active). With `COc1ccc(-c2noc(CN3CCC(O)(c4cccc(C(F)(F)F)c4)CC3)n2)cc1` the figure was 56.9% (active). As to `CC(=O)CCc1ccc(OCCCOc2ccc(Cl)c3cccnc23)cc1`, the inhibition was 69.7% (active).

For `COc1ccc(S(=O)(=O)NCCC(C)C)cc1`, the inhibition is 3.91% (inactive). Turning to `CN(C)C(=O)CSc1nnc(-c2ccc(Cl)cc2)n1C`, the inhibition was 0.36% (inactive). On to `Cc1csc(NC(=O)c2ccc(COc3cccc4c3OC(C)(C)C4)cc2)n1`, for which the inhibition was 92.8% (active).

In the case of `O=C(Nc1ccc(-c2cscn2)cc1)C1CCCN(Cc2ccon2)C1` (stereo unspecified), the inhibition entry is “inactive”. As for `O=C(O)c1ccc(Oc2cc(Cl)ccc2Cl)cc1`, the inhibition is 45.5% (inactive). For the compound `CN(Cc1ccc(F)cc1)Cc1nc(Cc2ccccc2Cl)no1`, the inhibition was 89.3% (active). In the case of `O=C(c1cc2cc(F)ccc2[nH]1)N1CCCC(CO)(Cc2cccc(Cl)c2)C1` (stereo unspecified), the inhibition is 68.2% (active). As for `c1ccc(Oc2ccc3c(C4CC4)noc3n2)cc1`, the inhibition is 72.8% (active). For the compound `CCc1cc(-c2n[nH]c(C)c2-c2nc3ccccc3s2)c(O)c(CN2CCN(C)CC2)c1O`, the inhibition is 10.5% (inactive). For `CCCCCC(C)NC(=O)c1ccc([N+](=O)[O-])s1` (stereo unspecified), the inhibition is -12.6% (inactive). In the case of `O=C1N=c2ccccc2=C1N=Nc1c(O)[nH]c2c(Cl)cc(Cl)cc12`, the inhibition is 80% (active).

Turning to `COc1ccc(Nc2cccc3nonc23)cc1`, the inhibition is 60.3% (active).

`Cc1cc(Cn2ccnc2-c2cc3ccc(F)cc3[nH]c2=O)on1`: the inhibition was -7.89% (inactive). The result for `Cc1ccc(CS(=O)(=O)Cc2csc(CCC(C)C)n2)cc1` reads 96% (active).

`CC1(C)C(=O)C=C[C@@]2(C)C1C[C@@H](O)[C@]1(C)C2CC[C@@]2(C)[C@H](c3ccoc3)OC(=O)[C@H]3O[C@]321` (stereo partly specified): the inhibition is 67% (active). For `Cc1cc(C(=O)NC(C)Cc2ccc(Br)cc2)on1` (stereo unspecified), the inhibition was 55.5% (active). With `COc1ccc2c(c1)CC(C(=O)N(C)Cc1ccco1)CO2` (stereo unspecified) the figure was -34.5% (inactive); with `O=C(NCc1ccccc1)c1cccc(OC2CCN(C3Cc4ccccc4C3)CC2)c1`, 82.7% (active); with `COc1ccc(OCc2cc(C(=O)NC(C)c3csc(C)n3)no2)c(Cl)c1` (stereo unspecified), 36.7% (inactive).

Turning to `COc1ccccc1NC(=O)c1ccc2noc(-c3ccccc3)c2c1`, the inhibition is 42.1% (inactive). The result for `O=C(O)CCc1nc2ccccc2oc1=O` reads 67.4% (active). Consider `Oc1ccc(C2=CCN(c3ncnc4ccccc34)CC2)cc1`, for which the inhibition is 15.6% (inactive). The result for `O=C(c1cc(COc2cccc(C(F)(F)F)c2)on1)N1CCC(c2ccncc2)CC1` reads 64.9% (active). As for `FC(F)(F)c1cccc(Oc2ccc3c(C4CC4)noc3n2)c1`, the inhibition was 70.6% (active). Regarding `Oc1[nH]c2c(Cl)cc(Cl)cc2c1N=Nc1nc2ccccc2o1`, the inhibition is 101% (active). For the compound `CCOc1ccc(NC(=O)c2ccc(Br)s2)cc1`, the inhibition is 8.86% (inactive). The result for `COc1cccc(OCCCOc2cccc(Cl)c2Cl)c1` reads 61.9% (active); that for `Cc1nn(-c2ccccc2)c2[nH]cc(C(=O)Nc3ccc(N(C)C)cc3)c(=O)c12`, 29% (inactive). The result for `CCCSc1nnc2c(n1)OC=Nc1ccc(Br)cc1-2` reads 87.8% (active); that for `Cc1ccc(C2(O)CCN(c3noc(-c4ccccc4)n3)CC2)nc1`, 16.2% (inactive); that for `FC(F)(F)c1ccc(NCc2csc(-c3ccco3)n2)cc1`, 89.6% (active). Take `Cc1cc(-c2csc(NC3CCCC3)n2)c(C)n1CC1CCCO1` (stereo unspecified): the inhibition is 23.4% (inactive).

In the case of `CC(NC(=O)c1cccs1)c1ccc(C(F)(F)F)cc1` (stereo unspecified), the inhibition was 69.9% (active).

As to `COC(=O)CCCCCNC(=O)c1cc([N+](=O)[O-])cc([N+](=O)[O-])c1`, the inhibition was 93.7% (active). With `COC(=O)C(C)Sc1nc2c(c(=O)n(C)c(=O)n2C)n1CCC(C)C` (stereo unspecified) the figure was 26.7% (inactive); with `N#Cc1ccccc1CNc1ccc(Br)cc1F`, -19.6% (inactive).

For `O=c1nc(SCc2ccc(C(F)(F)F)cc2)nc2ccccn12`, the inhibition is -29.6% (inactive). `O=S(=O)(Nc1cc(Cl)ccc1Cl)c1ccc(Cl)cc1`: the inhibition is 64.6% (active). On to `CCCc1cc(NCC2CCCO2)n2nc(C)c(-c3ccccc3)c2n1` (stereo unspecified), for which the inhibition was 39.6% (inactive).
